Results published in PubChem BioAssay AID1963319 (National Center for Advancing Translational Sciences (NCATS), 2024).
Hit rate of the full screen: of about 1,300 compounds, about 120 (9.2%) were called active. Not shown: some 35% with an inconclusive outcome. Calls follow the shape of the dose curve; as a rule, active = well fitted activation curve with a large enough effect; inconclusive = small, poorly fitted or top-dose-only effect; inactive = flat fitted curve, though single readings scatter. These entries were drawn from the full list. Where a call stands in place of a potency, no number is given.

Target: Luciferin 4-monooxygenase (Photinus pyralis) (UniProt P08659)
Test: Firefly luciferase (FLuc-C-HiBiT) SDR gain of signal screen - plus ATP;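 also: signal reports ligand binding via conformational change of the enzyme rather than luciferase catalysis; nearly all actives have a fitted effect of over 55% in size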
Details: purified FLuc-C-HiBiT + ATP, HiBiT complementation luminescence; series mostly up to 32.7 µM
From the text: PI: James Inglese Ph.D. National Center for Advancing Translational Sciences (NCATS), National Institute of Health (NIH), Maryland Discovery and optimization of novel protein-binding ligands underlies many of the methods and applications of biology, drug discovery, clinical diagnostics, and environmental toxicology. Assays for detecting the interaction of, for example, a molecule with a macromolecular target also referred to here as the target of interest (TOI) is dependent on a compatible output technology. Depending on the nature and knowledge surrounding the TOI, whether a receptor, enzyme, regulatory subunit or scaffold, or a sequence-defined nucleic acid folded into a complex tertiary structure, assay strategies can vary widely. Here we exploit ligand-biased changes in the structural dynamics of the target protein to control reporter alpha complementation allowing a non-competitive, non-functional, non-separation measure of ligand-target interaction. […] Using a chemical library of >1,200 compounds enriched for scaffolds known to be associated with the inhibition of firefly luciferase (FLuc) activity (PubChem AIDs 2309) we first illustrate and compare the Structural Dynamics Response (SDR) assay vs. the standard functional FLuc enzyme assay (2). Secondly, we show the specificity and sensitivity of the SDR for the Abelson tyrosine kinase (ABL1) compared to the serine/threonine protein kinase A, using an enriched chemical library of 128 compounds selected, in part, for activity annotated with ABL1 kinase activity using the Pharos database (3). References: (1) A. S. Dixon et al., NanoLuc Complementation Reporter Optimized for Accurate Measurement of Protein Interactions in Cells. ACS Chem Biol 11, 400-408 (2016). […] Chemistry & Biology, 19, 1060 - 1072 (2012). (3) K. J. Kelleher et al., Pharos 2023: an integrated resource for the understudied human proteome. Nucleic Acids Res 51, D1405-D1416 (2023).
1. Reagent. Dispense 4 uL FLuc-C-HiBiT enzyme-buffer solution per well at a final enzyme concentration of 10 nM with or without 10 uM ATP into columns 2-48 of white, solid bottom medium bind 1536-well plates (Greiner Bio-One) by BioRaptr 2. Dispense respective buffer without enzyme at 4 uL/well in column 1 of assay plates. 2. Compounds. Library compounds and PTC124 control added at 23 nL per well, transfer by Pin Tool. 3. Incubation. Incubate enzyme and compounds at room temperature for >30 min, protect from light. 4. Reagent. (SDR assay) Add 3 uL/well of Nano-Glo HiBiT reagent (Promega) to assay plates for SDR assay with ATP. 5. Incubation. Incubate enzyme and substrate or detection reagent at room temperature for 5-10 min, protect from light. 6. Detector. HiBiT SDR assay measured using CCD-based camera (ViewLux) with settings as follows: Exposure, 1 sec; Gain, High; Speed, Slow; Binning, 2X. REFERENCES: Inglese J, Shamu CE and Guy RK, Reporting data from high throughput screening of small molecule libraries, Nature Chemical Biology, 2007, 3(8): 438-441. doi.org/10.1038/nchembio0807-438.
Potency is read from the fitted curve at half-maximal effect.

Chain of Luciferin 4-monooxygenase (Photinus pyralis) (P08659 whole entry, looked up): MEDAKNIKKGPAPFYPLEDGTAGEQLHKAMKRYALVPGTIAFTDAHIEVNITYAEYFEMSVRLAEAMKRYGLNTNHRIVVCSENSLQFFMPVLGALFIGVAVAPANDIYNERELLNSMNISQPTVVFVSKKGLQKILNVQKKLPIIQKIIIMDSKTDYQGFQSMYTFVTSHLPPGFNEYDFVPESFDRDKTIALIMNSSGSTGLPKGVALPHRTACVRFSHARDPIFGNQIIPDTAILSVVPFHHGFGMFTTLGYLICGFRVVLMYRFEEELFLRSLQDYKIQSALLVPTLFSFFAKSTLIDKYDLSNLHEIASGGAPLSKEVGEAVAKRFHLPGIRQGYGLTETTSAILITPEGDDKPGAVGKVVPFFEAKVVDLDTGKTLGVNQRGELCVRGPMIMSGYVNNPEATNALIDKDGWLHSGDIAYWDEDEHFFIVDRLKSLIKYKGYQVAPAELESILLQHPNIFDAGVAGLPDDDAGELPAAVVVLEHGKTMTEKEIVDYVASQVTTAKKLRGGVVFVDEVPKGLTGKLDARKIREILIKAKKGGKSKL

| Compound | Potency |
| --- | --- |
| COc1cccc(-c2nc3ccc(-c4ccc5c(c4)OCO5)cc3o2)c1OC | inactive |
| CN1c2cc(C(=O)Nc3ccccc3)ccc2C(=O)N2CCCCCC21 (centres undefined) | inactive |
| CC(=O)Oc1ccccc1C(=O)Nc1ccc(-c2nc3ccc(C)cc3s2)cc1 | inactive |
| Cc1ccc(-c2nnc(SCc3ccccc3C)o2)cc1 | inactive |
| Cc1nn(-c2ccc(C(C)C)cc2)c(C)c1[C@@H]1C=C[C@@H](NC(=S)NCC(C)C)C1 | inactive |
| Cc1cccc(C(=O)Nc2ccc(-c3nc4ccccc4s3)c(C)c2)c1 | inactive |
| O=C(/C=C/c1ccccc1)Nc1cc(-c2nc3cc(Cl)ccc3o2)ccc1Cl | inactive |
| Cc1ccc(-c2nc(C(=O)N(C)Cc3ccccc3)no2)cc1 | inactive |
| Cc1nn(-c2ccc(C(C)C)cc2)c(C)c1[C@@H]1C=C[C@@H](NC(=O)Nc2ccccc2)C1 | inactive |
| COc1cc(F)ccc1-c1ccc(COc2ccc3c(cnn3CCC(=O)O)c2)cc1 | inactive |
| CC(C)C(=O)Nc1cc(-c2nc3ccccc3s2)ccc1Cl | inactive |
| O=C(COc1ccc(Cl)cc1)Nc1ccc(-c2nc3cc(Cl)ccc3o2)c(O)c1 | inactive |
| Cc1nn(-c2ccc(C(C)(C)C)cc2)c(C)c1[C@@H]1C=C[C@@H](NC(=O)c2ccco2)C1 | inactive |
| COc1ccc(C(=O)Nc2onc3c2CCCC3)cc1 | 3.94 µM (active) |
| Cc1cc(C)n(CCC(=O)N2CCC(Cc3noc(C4CC4)n3)C2)n1 (centres undefined) | inactive |
| O=C(CSc1ccc(F)cc1)Nc1ccccc1-c1nc2ccccc2s1 | inactive |
| CC(=O)c1nn(-c2ccc(OC(F)(F)F)cc2)nc1Nc1ccccc1 | inactive |
| Cc1ccc2cc(CN3CCN(CC(N)=O)CC3)c(-c3cccs3)nc2c1 | inactive |
| CC(=O)c1ccc(NC(=O)CSc2nnc(NC(=O)Nc3ccccc3)s2)cc1 | inactive |
| Oc1cccc(-c2cc3c(cn2)CN(Cc2cccnc2)CCN3)c1 | inactive |
| OC1(CN2CCCCC2)CCN(c2nc3ccccc3s2)C1 (centres undefined) | inactive |
| CCc1cccc(NC(=O)c2cc(-c3ccccc3)n[nH]2)c1 | inactive |

| Compound | Potency |
| --- | --- |
| Fc1ccc(Nc2nc(-c3ccccc3F)no2)cc1 | inactive |
| CNc1nc(C(=O)NCc2ccc3[nH]c(-c4ccc(F)cc4)c(C)c3c2)cs1 | inactive |
| OCC1CCCN(c2ncnc3c2cnn3-c2ccccc2)C1 (centres undefined) | 0.785 µM (active) |
| O=C(NC1CCN(c2cc(-c3ccc(F)cc3)[nH]n2)C1)c1cc2ccccc2[nH]1 (centres undefined) | inactive |
| CN1CCN(C[C@@H]2CN(C(=O)CCCc3ccccc3)C[C@@H]2CO)CC1 | inactive |
| COc1ccccc1OC1(C(=O)O)CCN(c2ncnc3nc[nH]c23)CC1 | inactive |
| CC(=O)Nc1ccc(NC(=O)CCCc2nc(-c3ccc(C(C)(C)C)cc3)no2)cc1 | inactive |
| OCCN1CCN(c2nc(N3CCCCC3)c3cnn(-c4ccc(Cl)cc4)c3n2)CC1 | inactive |
| Cc1nn(-c2ccc(C(C)C)cc2)c(C)c1[C@@H]1C=C[C@@H](NC(=O)CC2(CC(=O)O)CCCC2)C1 | inactive |
| COc1ccc(-c2cc(N3CCCC(NC(=O)c4ccsc4)C3)n[nH]2)cc1 (centres undefined) | inactive |
| OCc1cccc(-c2cc3c(cn2)CN(Cc2ccccc2)CCN3)c1 | inactive |
| Cc1ccc(Nc2c(-c3ccc(N(C)C)cc3)nc3nc[nH]n23)cc1 | inactive |
| CCOC(=O)C1CCN(C(=O)c2cccc3c2CCN3C(=O)Nc2ccccc2)CC1 | 3.13 µM (active) |
| C[S+](=O)([O-])CCn1ncc2cc(OCc3cccc(-c4ccccc4)c3)ccc21 | inactive |
| Cc1ccc(Cl)cc1-n1ncc2c(N3CCC(C(N)=O)CC3)ncnc21 | inactive |
| O=C(Nc1ccccc1)c1nc2c(o1)CCN(Cc1cccc(Cl)c1)CC2 | inactive |
| COc1ccc(CC(=O)Nc2ccc(-c3nc4ccccc4s3)c(C)c2)cc1 | inactive |
| CCNC(=O)C1C(c2cccc(NC(=O)c3ccc(OC)cc3)c2)OC(=O)N1Cc1ccc(C)cc1 (centres undefined) | 3.94 µM (active) |
| Oc1ccc(-c2nc(C3CC3)nc3c2CCN(Cc2cccc(F)c2)CC3)cc1 | inactive |
| Cc1ccc(C(=O)Nc2ccc(-c3nc4ccccc4s3)c(O)c2)cc1 | inactive |
| COc1ccc(-c2nc3ccccc3s2)cc1NC(=O)COc1ccccc1C | inactive |
| Cc1cccc(-c2cccc(NC(=O)C3CCCN(C(=O)CC(F)(F)F)C3)c2)c1 (centres undefined) | inactive |
